In PubChem BioAssay (NCI) one finds growth data, which are given here for eight compounds.

About 83,000 compounds went through this panel and 20% of them were active in at least one assay; those are over-represented in the sample as a whole.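 Plates (96-well) were seeded with cells, treated with compound at one concentration, and incubated for 48 hours before percent growth was determined.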 Values without a mark were called inactive. The source made the active and inactive calls. Rule for the calls: active = growth percent below 10; inactive = the rest.

Among the test systems are SR leukemia; RPMI-8226 leukemia; OVCAR-8 ovarian; OVCAR-5 ovarian; OVCAR-4 ovarian; SK-OV-3 ovarian; IGROV1 ovarian; OVCAR-3 ovarian; HS 578T breast; NCI/ADR-RES ovarian; T-47D breast; BT-549 breast; MDA-MB-435 melanoma; SW-620 colon; MCF7 breast; HCT-116 colon; HCC-2998 colon; KM12 colon; MDA-MB-468 breast.
Common to all, as to test: NCI-60 one-dose screen, 48 h (100 = growth as untreated, 0 = no growth, -100 = all killed)
What all share (settings): 10 µM unless noted

`C=CC[n+]1cccc2c3ccccc3ccc21`: the growth in the assay on SR leukemia is 46.5%; in the assay on RPMI-8226 leukemia, 27.6%; with OVCAR-8 ovarian, 41.1%; in the assay with OVCAR-5 ovarian it was 70.8%; with OVCAR-4 ovarian, 42%; in the assay on SK-OV-3 ovarian, 77%. Further, the growth in the assay on IGROV1 ovarian is 72.5%; in the assay with OVCAR-3 ovarian it was 35.9%; in the assay with HS 578T breast, 43.7%; in the assay on NCI/ADR-RES ovarian, 97.2%; in the assay on T-47D breast, 27%; with BT-549 breast it was 9.92% (active). For the same compound, the growth with MDA-MB-435 melanoma was 61.3%; in the assay on SW-620 colon it was 45.1%; in the assay with MCF7 breast, 25.2%; with HCT-116 colon it was 48.6%; with HCC-2998 colon, 55.7%; in the assay on KM12 colon, 20.2%. Besides, the growth in the assay on MDA-MB-468 breast was -9.82% (active).

As to `CC(=O)Nc1ccc(S(=O)(=O)Nc2ccc(-c3ccc4c(c3)NC(=O)/C4=C\c3ccc[nH]3)cc2)cc1`, the growth in the assay on SR leukemia was 34.7%; in the assay with RPMI-8226 leukemia it was 78.3%; with OVCAR-8 ovarian it was 98%; with OVCAR-5 ovarian it was 79.5%; in the assay with OVCAR-4 ovarian, 67.8%; in the assay with SK-OV-3 ovarian it was 104%. Also, the growth in the assay on IGROV1 ovarian is 81.2%; with OVCAR-3 ovarian, 141%; in the assay on HS 578T breast, 98.6%; in the assay on NCI/ADR-RES ovarian, 107%; in the assay with T-47D breast it was 20.7%; in the assay with BT-549 breast it was 42.6%. For the same compound, the growth is 99.7% in the assay on MDA-MB-435 melanoma; 114% in the assay on SW-620 colon; 14.4% with MCF7 breast; 87.1% with HCT-116 colon; 96.9% with HCC-2998 colon; 51.6% in the assay with KM12 colon. In addition, the growth in the assay on MDA-MB-468 breast is -7.1% (active).

For the compound `Cc1nn(-c2ccccc2)c2nc(C)n(C(=O)N/N=C/c3cccc([N+](=O)[O-])c3)c(=O)c12`, the growth is 98.6% with SR leukemia; 94% with RPMI-8226 leukemia; 94.5% in the assay with OVCAR-8 ovarian; 84.7% in the assay with OVCAR-5 ovarian; 53.2% in the assay with OVCAR-4 ovarian; 106% in the assay on SK-OV-3 ovarian. Moreover, the growth in the assay with IGROV1 ovarian was 91.9%; in the assay with OVCAR-3 ovarian, 99.8%; in the assay with HS 578T breast, 91.2%; in the assay on NCI/ADR-RES ovarian, 93.3%; in the assay with T-47D breast, 91.4%; with BT-549 breast it was 155%. The growth with MDA-MB-435 melanoma was 96.5%; in the assay with SW-620 colon, 103%; in the assay with MCF7 breast, 77.1%; in the assay on HCT-116 colon it was 87.5%; with HCC-2998 colon, 113%; in the assay on KM12 colon, 100%. Further, the growth in the assay with MDA-MB-468 breast is 73.1%.

As for `COc1ccc(-n2c(NC(=O)N3CCN(C)CC3)c(C#N)c3ccccc32)cc1`, the growth in the assay on SR leukemia was 31.5%; in the assay on RPMI-8226 leukemia, 41.6%; with OVCAR-8 ovarian, 66.8%; in the assay with OVCAR-5 ovarian it was 55.1%; with OVCAR-4 ovarian, 43.3%; with SK-OV-3 ovarian it was 55%. The growth is 34.2% in the assay with IGROV1 ovarian; 42.6% in the assay with OVCAR-3 ovarian; 27.3% with HS 578T breast; 59.5% in the assay on NCI/ADR-RES ovarian; 55.2% in the assay with T-47D breast; 57.7% in the assay with BT-549 breast. Moreover, the growth is 71.7% with MDA-MB-435 melanoma; 69.2% in the assay on SW-620 colon; 35.5% in the assay on MCF7 breast; 48% in the assay with HCT-116 colon; 89% in the assay on HCC-2998 colon; 34.1% with KM12 colon. For the same compound, in the assay on MDA-MB-468 breast, the growth was 38.3%.

Consider `Cc1nn(-c2ccccc2)c2nc(C)n(C(=O)N/N=C/c3ccccc3)c(=O)c12`, for which the growth was 115% in the assay with SR leukemia; 103% in the assay on RPMI-8226 leukemia; 101% in the assay with OVCAR-8 ovarian; 101% in the assay on OVCAR-5 ovarian; 101% with OVCAR-4 ovarian; 95.5% in the assay on SK-OV-3 ovarian. Also, the growth with IGROV1 ovarian is 97.6%; with OVCAR-3 ovarian it was 118%; with HS 578T breast, 84.3%; in the assay with NCI/ADR-RES ovarian, 100%; in the assay on T-47D breast, 90.6%; in the assay on BT-549 breast, 101%. Further, the growth with MDA-MB-435 melanoma is 102%; in the assay with SW-620 colon it was 101%; with MCF7 breast it was 92.9%; with HCT-116 colon, 102%; in the assay with HCC-2998 colon it was 100%; in the assay with KM12 colon, 99.4%. Moreover, in the assay on MDA-MB-468 breast, the growth was 115%.

For the compound `Fc1ccc(N2CC(Cn3c(C(F)(F)F)cc4c(Cl)ncnc43)C2)c(F)c1`, the growth is -60.9% (active) in the assay with SR leukemia; 24.2% with RPMI-8226 leukemia; -87.6% (active) in the assay on OVCAR-8 ovarian; 107% in the assay with OVCAR-5 ovarian; -27.1% (active) in the assay on OVCAR-4 ovarian; 100% with SK-OV-3 ovarian. For the same compound, the growth in the assay on IGROV1 ovarian was -95.7% (active); in the assay on OVCAR-3 ovarian it was -66.2% (active); in the assay with HS 578T breast it was 55.1%; in the assay on NCI/ADR-RES ovarian, 11.4%; with T-47D breast, 56.8%; with BT-549 breast it was -84.5% (active). The growth in the assay with MDA-MB-435 melanoma was 15.9%; in the assay on SW-620 colon, -79.6% (active); in the assay with MCF7 breast, 57.7%; with HCT-116 colon, -92.1% (active); in the assay on HCC-2998 colon, -91.4% (active); with KM12 colon, 99.5%. For the same compound, the growth with MDA-MB-468 breast was -50.5% (active).

`N#Cc1ccc(C(=O)NNC(=O)CSc2nc3sc4c(c3c(=O)n2-c2ccc(Cl)cc2)CCCC4)cc1`: the growth is 47.6% with SR leukemia; 54.6% with RPMI-8226 leukemia; 34.4% in the assay on OVCAR-8 ovarian; 31.9% with OVCAR-5 ovarian; 73.8% with OVCAR-4 ovarian; 72.7% in the assay with SK-OV-3 ovarian. The growth in the assay with IGROV1 ovarian is 30.7%; with OVCAR-3 ovarian, 91.8%; in the assay with HS 578T breast it was 59.4%; in the assay on NCI/ADR-RES ovarian it was 67.3%; in the assay on T-47D breast it was 58.6%; with BT-549 breast, 22.7%. For the same compound, the growth in the assay on MDA-MB-435 melanoma is 63.7%; with SW-620 colon, 60.3%; in the assay on MCF7 breast it was 63%; with HCT-116 colon it was 37.5%; with HCC-2998 colon, 96.1%; with KM12 colon, 91.2%. Moreover, the growth with MDA-MB-468 breast was 92%.

With `C=CCSc1nnc(-c2ccc(-c3nc4ccc(Cl)cc4[nH]3)cc2)o1`, the growth is 23.7% in the assay with SR leukemia; 55.2% with RPMI-8226 leukemia; 63.9% in the assay on OVCAR-8 ovarian; 76.8% with OVCAR-5 ovarian; 66.5% with OVCAR-4 ovarian; 88.8% in the assay on SK-OV-3 ovarian. The growth in the assay on IGROV1 ovarian is 59.6%; with OVCAR-3 ovarian it was 34%; with HS 578T breast it was 36.2%; in the assay with NCI/ADR-RES ovarian, 54.3%; with T-47D breast, 68.4%; in the assay on BT-549 breast it was 22.6%. The growth was -22.5% (active) in the assay with MDA-MB-435 melanoma; 27.8% with SW-620 colon; 25.1% in the assay with MCF7 breast; 29.5% with HCT-116 colon; 83.4% in the assay with HCC-2998 colon; 34.6% with KM12 colon. Also, the growth in the assay on MDA-MB-468 breast is 28.6%.
